Data: PubChem BioAssay (NCI)
About 83,000 compounds went through this panel and 20% of them were active in at least one assay; those are over-represented in the sample as a whole.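 Note: values are percent growth. 100 is the growth of untreated cells, values between 100 and 0 indicate rising inhibition; between -100 and 0 indicates cell death.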 A number with no mark means an inactive call. Active and inactive are the calls of the source. The calls were made as follows: active = growth percent below 10; inactive = the rest.

Columns and labels:
Experiment in all cases: NCI-60 one-dose screen, 48 h (100 = growth as untreated, 0 = no growth, -100 = all killed)
Settings in all cases: 10 µM unless noted
[1] = test system: HCT-15 colon
[2] = test system: HT29 colon
[3] = test system: SNB-75 CNS
[4] = test system: SNB-19 CNS
[5] = test system: U251 CNS
[6] = test system: PC-3 prostate
[7] = test system: SK-MEL-5 melanoma
[8] = test system: UACC-62 melanoma
[9] = test system: LOX IMVI melanoma
[10] = test system: SK-MEL-28 melanoma
[11] = test system: SK-MEL-2 melanoma
[12] = test system: EKVX NSCLC
[13] = test system: SN12C renal
[14] = test system: UO-31 renal
[15] = test system: TK-10 renal
[16] = test system: ACHN renal
[17] = test system: CAKI-1 renal
[18] = test system: A498 renal
[19] = test system: CCRF-CEM leukemia
[20] = test system: MOLT-4 leukemia

Structure (SMILES): CCOCC(O)(c1ccc(Cl)cc1)c1ccc(Cl)cc1
- growth [1]: 88.6%
- growth [2]: 81.4%
- growth [3]: 103%
- growth [4]: 106%
- growth [5]: 95.9%
- growth [6]: 88.8%
- growth [7]: 96.1%
- growth [8]: 87%
- growth [9]: 94.8%
- growth [10]: 108%
- growth [11]: 102%
- growth [12]: 94.1%
- growth [13]: 105%
- growth [14]: 91.3%
- growth [15]: 110%
- growth [16]: 98.7%
- growth [17]: 88.2%
- growth [18]: 112%
- growth [19]: 96.1%
- growth [20]: 88.7%

Structure (SMILES): Oc1ccc(CCCCCCc2ccc(O)cc2)cc1
- growth [1]: 74.5%
- growth [2]: 83.6%
- growth [3]: 51.1%
- growth [4]: 112%
- growth [5]: 54.7%
- growth [6]: 57.9%
- growth [7]: 50.2%
- growth [8]: 13.7%
- growth [9]: 53.3%
- growth [10]: 104%
- growth [11]: 89.2%
- growth [12]: 74.5%
- growth [13]: 69.6%
- growth [14]: 25.6%
- growth [15]: 84.9%
- growth [16]: -4.64% (active)
- growth [17]: 16.8%
- growth [18]: 103%
- growth [19]: 18.5%
- growth [20]: 106%

Structure (SMILES): NCCCOc1cc2ccccc2cc1C(=O)NCCCOc1cc2ccccc2cc1C(=O)Nc1ccc(Cl)cc1O
- growth [1]: -55.3% (active)
- growth [2]: -90.7% (active)
- growth [3]: -68.2% (active)
- growth [4]: -65.9% (active)
- growth [5]: -86.1% (active)
- growth [6]: -86.1% (active)
- growth [7]: -70% (active)
- growth [8]: -88.6% (active)
- growth [9]: -89.6% (active)
- growth [10]: -89.2% (active)
- growth [11]: -73.8% (active)
- growth [12]: -45.6% (active)
- growth [13]: -78.5% (active)
- growth [14]: -95.4% (active)
- growth [15]: -95.5% (active)
- growth [16]: -95.9% (active)
- growth [17]: -89.9% (active)
- growth [18]: -38.7% (active)
- growth [19]: -16.3% (active)
- growth [20]: -20.6% (active)

Structure (SMILES): Cc1nc2n[nH]c(N)c2nc1C
- growth [1]: 103%
- growth [2]: 93.6%
- growth [3]: 93.1%
- growth [4]: 103%
- growth [5]: 107%
- growth [6]: 102%
- growth [7]: 96.6%
- growth [8]: 106%
- growth [9]: 98.9%
- growth [10]: 105%
- growth [11]: 103%
- growth [12]: 106%
- growth [13]: 103%
- growth [14]: 87%
- growth [15]: 104%
- growth [16]: 104%
- growth [17]: 106%
- growth [18]: 120%
- growth [19]: 101%

Structure (SMILES): O=C(/C=C/c1cc([N+](=O)[O-])ccc1Cl)c1ccccc1
- growth [1]: 110%
- growth [2]: 14.3%
- growth [3]: 67.7%
- growth [4]: 87.8%
- growth [5]: 46%
- growth [6]: 85.4%
- growth [7]: 87.3%
- growth [8]: 70.5%
- growth [9]: -18.9% (active)
- growth [10]: 104%
- growth [11]: 107%
- growth [12]: 84.6%
- growth [13]: 80.8%
- growth [14]: 70.8%
- growth [15]: 112%
- growth [16]: 91.2%
- growth [17]: 73.2%
- growth [18]: 86%
- growth [19]: 68.7%
- growth [20]: 78%

Structure (SMILES): CC1(C)C2CCC(O)(C(=O)O)C1C2 (centres undefined)
- growth [1]: 114%
- growth [2]: 110%
- growth [3]: 83.4%
- growth [4]: 102%
- growth [5]: 113%
- growth [6]: 94.9%
- growth [7]: 107%
- growth [8]: 91%
- growth [9]: 110%
- growth [10]: 102%
- growth [11]: 106%
- growth [12]: 103%
- growth [13]: 104%
- growth [14]: 81.9%
- growth [15]: 120%
- growth [16]: 111%
- growth [17]: 94%
- growth [18]: 109%
- growth [19]: 112%
- growth [20]: 115%

Structure (SMILES): COc1cccc(/C=N/N=C(N)N)c1
- growth [1]: 100%
- growth [2]: 100%
- growth [3]: 89.9%
- growth [4]: 101%
- growth [5]: 103%
- growth [6]: 97.2%
- growth [7]: 98.1%
- growth [8]: 81.8%
- growth [9]: 106%
- growth [10]: 106%
- growth [11]: 107%
- growth [12]: 102%
- growth [13]: 95.2%
- growth [14]: 82.6%
- growth [15]: 113%
- growth [16]: 100%
- growth [17]: 104%
- growth [18]: 78%
- growth [19]: 108%
- growth [20]: 115%

Structure (SMILES): COc1ccc(/C(=C\c2ccc3c(c2)OCO3)C(=O)Nc2nc3ccccc3s2)cc1
- growth [1]: 93.2%
- growth [2]: 94.6%
- growth [3]: 103%
- growth [4]: 109%
- growth [5]: 101%
- growth [6]: 106%
- growth [7]: 98.9%
- growth [8]: 102%
- growth [9]: 100%
- growth [10]: 104%
- growth [11]: 95.2%
- growth [12]: 102%
- growth [13]: 98.3%
- growth [14]: 91.9%
- growth [15]: 104%
- growth [16]: 96.6%
- growth [17]: 91.4%
- growth [18]: 99.9%
- growth [19]: 95.4%
- growth [20]: 70.9%
